Laboratory results published in PubChem BioAssay (EPA / NIEHS).
Inconclusive results are not listed. The source holds several records for some structures; these can differ, active in one and inactive in another. Calls of active or inactive are those of the source. Rule for the calls, unless noted: active = hit-call score of the fitted dose curve at least 0.9, where 1 is the maximum; inactive = score below 0.9.

Tests used:
[1] = BSK_LPS_PGE2: BioMAP Diversity Plus: LPS Assay for Prostaglandin E2 (PGE2) Biomarker Activity (AID 2283082); conditions: primary human HUVEC with PBMC; actives raise or lower the signal;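 for AC50: secreted prostaglandin E2 measured by ELISA in LPS-stimulated co-culture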
Method in brief: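 HUVEC plus human PBMC co-culture stimulated with LPS; secreted PGE2 quantified by ELISA 24 h after chemical dosing. Activity fitted bidirectionally against DMSO baseline; parallel SRB staining (0.1% SRB after 10% TCA fixation, 560 nm) flags overt cytotoxicity.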

[2] = read-out: Macrophage colony-stimulating factor (MCSF), CSF1 (gene 1435); test: BSK_LPS_MCSF: BioMAP Diversity Plus: LPS Assay for Macrophage colony-stimulating factor (MCSF) Biomarker Activity (AID 2283083); conditions: primary human HUVEC with PBMC; actives raise or lower the signal
Method in brief: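 Human umbilical vein endothelial cells co-cultured with peripheral blood mononuclear cells were exposed to compound for 24 h. M-CSF levels were measured by ELISA, and bidirectional curve fitting used DMSO as the negative control and baseline.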

[3] = read-out: Tissue Factor, F3 (gene 2152); test: BSK_LPS_TissueFactor: BioMAP Diversity Plus: LPS Assay for Tissue Factor Biomarker Activity (AID 2283084); conditions: primary human HUVEC with PBMC; actives raise or lower the signal
Method in brief: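 Human umbilical vein endothelial cells co-cultured with peripheral blood mononuclear cells were dosed and stimulated with LPS. Cell-surface CD142 was quantified by ELISA at 24 h. Activity was fitted bidirectionally against DMSO baseline.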

[4] = read-out: Tumor necrosis factor (Homo sapiens) (UniProt P01375); test: BSK_LPS_TNFa: BioMAP Diversity Plus: LPS Assay for Tumour Necrosis Factor alpha (TNFa) Biomarker Activity (AID 2283085); conditions: primary human HUVEC with PBMC; actives raise or lower the signal
Method in brief: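 Human umbilical vein endothelial cells co-cultured with PBMC and stimulated with LPS. TNFa was measured by ELISA 24 h after chemical dosing, fitted bidirectionally relative to DMSO.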

[5] = read-out: Vascular cell adhesion molecule 1 (VCAM1), VCAM1 (gene 7412); test: BSK_LPS_VCAM1: BioMAP Diversity Plus: LPS Assay for Vascular cell adhesion molecule 1 (VCAM1) Biomarker Activity (AID 2283086); conditions: primary human HUVEC with PBMC; actives raise or lower the signal
Method in brief: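 Human umbilical vein endothelial cells co-cultured with PBMC and stimulated with LPS; VCAM-1 measured by ELISA 24 h after dosing. Bidirectional curve fitting against DMSO baseline; cytotoxicity tracked in parallel by SRB total-protein staining.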

CD38, CD38 (gene 952) = test: BSK_SAg_CD38: BioMAP Diversity Plus: SAg Assay for CD38 Biomarker Activity (AID 2283087); conditions: primary human HUVEC with PBMC; actives raise or lower the signal
Method in brief: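 Human HUVEC plus PBMC co-culture stimulated with superantigen; CD38 measured by ELISA 24 h after chemical dosing. Fluorescence read-out, bidirectional fit against DMSO; cytotoxicity tracked in parallel by SRB and Alamar Blue.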

CD40, CD40 (gene 958) = test: BSK_SAg_CD40: BioMAP Diversity Plus: SAg Assay for CD40 Biomarker Activity (AID 2283088); conditions: primary human HUVEC with PBMC; actives raise or lower the signal
Method in brief: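 Human umbilical vein endothelial cells co-cultured with PBMC; CD40 levels measured by ELISA with fluorescence read-out 24 h after chemical dosing. Gain or loss of signal fitted bidirectionally against DMSO baseline.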

CD69, CD69 (gene 969) = test: BSK_SAg_CD69: BioMAP Diversity Plus: SAg Assay for CD69 Biomarker Activity (AID 2283089); conditions: primary human HUVEC with PBMC; actives raise or lower the signal;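 for AC50: cell surface CD69 protein quantified by ELISA with fluorescence detection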
Method in brief: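 Values derive from bidirectional fitting relative to DMSO vehicle. Cells: umbilical vein endothelium plus peripheral blood mononuclear cells, treated 24 h before fluorescent ELISA for CD69.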

[6] = read-out: Monocyte Chemoattractant Protein-1 (MCP1), CCL2 (gene 6347); test: BSK_SAg_MCP1: BioMAP Diversity Plus: SAg Assay for Monocyte Chemoattractant Protein-1 (MCP1) Biomarker Activity (AID 2283090); conditions: primary human HUVEC with PBMC; actives raise or lower the signal
Method in brief: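 MCP-1 levels in the endothelial–PBMC SAg co-culture were quantified by ELISA at 24 h post-dosing; both increases and decreases versus DMSO scored. Cytotoxicity monitored by SRB total protein in parallel cultures.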

[7] = read-out: E-selectin (Homo sapiens) (UniProt P16581); test: BSK_SAg_Eselectin: BioMAP Diversity Plus: SAg Assay for Eselectin Biomarker Activity (AID 2283091); conditions: primary human HUVEC with PBMC; actives raise or lower the signal
Method in brief: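 HUVEC co-cultured with PBMC, compound dosed then read at 24 h; E-selectin measured by ELISA. Activity fitted bidirectionally against DMSO as negative control and baseline.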

[8] = read-out: Monokine induced gamma interferon (MIG), CXCL9 (gene 4283); test: BSK_SAg_MIG: BioMAP Diversity Plus: SAg Assay for Monokine induced gamma interferon (MIG) Biomarker Activity (AID 2283092); conditions: primary human HUVEC with PBMC; actives raise or lower the signal
Method in brief: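 Values reflect bidirectional fitting of ELISA-measured MIG against DMSO vehicle, taken 24 h after dosing of a co-culture of human umbilical vein endothelial cells and peripheral blood mononuclear cells.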

[9] = BSK_SAg_PBMCCytotoxicity: PBMC Cytotoxicity Assessment in the BioMAP Diversity Plus: SAg Assay (AID 2283093); conditions: primary human HUVEC with PBMC;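 note: PBMC viability measured as Alamar Blue reduction fluorescence at 546/580 nm; fitted both ways against DMSO so a hit may be loss or gain of signal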;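 for AC50: PBMC superantigen activated with SEB plus TSST-1 one hour after compound addition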
Method in brief: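 HUVEC/PBMC co-culture; PBMC exposed to chemical 1 h before SEB and TSST-1 activation (20 ng/mL each), incubated 90 h, then Alamar Blue 6 h, fluorescence 546/580 nm. Bidirectional fit versus DMSO baseline.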

[10] = read-out: Interleukin-8 (IL8), CXCL8 (gene 3576); test: BSK_SAg_IL8: BioMAP Diversity Plus: SAg Assay for Interleukin-8 (IL8) Biomarker Activity (AID 2283094); conditions: primary human HUVEC with PBMC; actives raise or lower the signal
Method in brief: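 Human umbilical vein endothelial cells co-cultured with PBMC, stimulated with superantigen; IL-8 measured by ELISA 24 h after chemical dosing. Bidirectional fitting versus DMSO; SRB staining in parallel cultures tracks cytotoxicity.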

[11] = BSK_SAg_SRB: Viability Assessment in the BioMAP Diversity Plus: SAg Assay (AID 2283096); conditions: primary human HUVEC with PBMC;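 note: cells read one day after compound addition; hits may be either gain or loss of signal compared with DMSO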
Method in brief: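 Human umbilical vein endothelial cells co-cultured with PBMC, read 24 h after compound dosing. Total protein measured by sulforhodamine B staining (0.1% SRB after 10% TCA fixation, absorbance 560 nm); bidirectional fit versus DMSO baseline.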

[12] = target: human CYP2D6, CYP2D6 (gene 1565) (UniProt P10635); test: NVS_ADME_hCYP2D6: NovaScreen (NVS) CYP450-related Enzyme Activity (ADME) Assay for human CYP2D6 (AID 2283107; active = hit-call score of the fitted dose curve at least 0.9, where 1 is the maximum)
Sequence of human CYP2D6, CYP2D6 (gene 1565) (P10635 whole entry, looked up): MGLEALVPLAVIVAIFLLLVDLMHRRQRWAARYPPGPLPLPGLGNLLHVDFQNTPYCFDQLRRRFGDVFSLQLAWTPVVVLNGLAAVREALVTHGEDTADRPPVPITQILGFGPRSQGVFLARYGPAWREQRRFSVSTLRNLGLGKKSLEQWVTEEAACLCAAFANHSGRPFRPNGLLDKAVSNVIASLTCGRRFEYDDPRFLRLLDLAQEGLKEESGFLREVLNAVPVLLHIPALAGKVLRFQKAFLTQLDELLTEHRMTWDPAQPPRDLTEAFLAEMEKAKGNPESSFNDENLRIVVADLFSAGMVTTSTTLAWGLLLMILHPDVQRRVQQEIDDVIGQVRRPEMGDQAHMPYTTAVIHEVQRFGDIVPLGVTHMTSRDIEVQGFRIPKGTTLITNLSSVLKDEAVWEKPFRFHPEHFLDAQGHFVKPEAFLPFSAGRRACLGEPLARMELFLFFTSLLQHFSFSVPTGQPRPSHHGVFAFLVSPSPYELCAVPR
Method in brief: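 Cell-free assay using recombinant enzyme expressed in insect cells, with fluorescence-intensity readout of enzyme activity 1 hour after chemical dosing. Loss of signal versus acetonitrile negative control indicates inhibition. Primary screen ran in duplicate at 10 uM; actives were retested in concentration series.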

[13] = target: human CYP1A2, CYP1A2 (gene 1544) (UniProt P05177); test: NVS_ADME_hCYP1A2: NovaScreen (NVS) CYP450-related Enzyme Activity (ADME) Assay for human CYP1A2 (AID 2283102; active = hit-call score of the fitted dose curve at least 0.9, where 1 is the maximum;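 for AC50: potency for inhibition since loss of fluorescence marks reduced CYP1A2 activity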)
Sequence of human CYP1A2, CYP1A2 (gene 1544) (P05177 whole entry, looked up): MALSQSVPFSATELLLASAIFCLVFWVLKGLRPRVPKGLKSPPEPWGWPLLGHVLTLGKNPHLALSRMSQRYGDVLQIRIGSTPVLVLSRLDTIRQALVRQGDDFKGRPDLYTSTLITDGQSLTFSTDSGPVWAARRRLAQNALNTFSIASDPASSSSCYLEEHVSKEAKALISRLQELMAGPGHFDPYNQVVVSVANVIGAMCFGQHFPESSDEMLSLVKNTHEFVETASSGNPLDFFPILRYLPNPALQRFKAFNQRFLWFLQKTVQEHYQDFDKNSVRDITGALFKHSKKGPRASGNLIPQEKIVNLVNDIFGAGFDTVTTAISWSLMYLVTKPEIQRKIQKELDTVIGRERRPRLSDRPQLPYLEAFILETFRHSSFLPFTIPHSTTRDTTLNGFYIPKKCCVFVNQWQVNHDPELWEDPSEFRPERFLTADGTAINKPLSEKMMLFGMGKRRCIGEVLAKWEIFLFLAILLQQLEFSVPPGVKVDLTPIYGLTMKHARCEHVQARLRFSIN
Method in brief: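 Cell-free recombinant human CYP1A2 expressed in insect cells, with fluorogenic substrate; fluorescence intensity read 0.5 h after dosing. Loss of signal relative to acetonitrile baseline scored. Primary screen in duplicate at 10 uM; actives retested in concentration series.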

[14] = target: human CYP19A1, CYP19A1 (gene 1588) (UniProt P11511); test: NVS_ADME_hCYP19A1: NovaScreen (NVS) CYP450-related Enzyme Activity (ADME) Assay for human CYP19A1 (AID 2283098; active = hit-call score of the fitted dose curve at least 0.9, where 1 is the maximum;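 for AC50: potency for inhibitors seen as loss of fluorescent enzyme signal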)
Sequence of human CYP19A1, CYP19A1 (gene 1588) (P11511 whole entry, looked up): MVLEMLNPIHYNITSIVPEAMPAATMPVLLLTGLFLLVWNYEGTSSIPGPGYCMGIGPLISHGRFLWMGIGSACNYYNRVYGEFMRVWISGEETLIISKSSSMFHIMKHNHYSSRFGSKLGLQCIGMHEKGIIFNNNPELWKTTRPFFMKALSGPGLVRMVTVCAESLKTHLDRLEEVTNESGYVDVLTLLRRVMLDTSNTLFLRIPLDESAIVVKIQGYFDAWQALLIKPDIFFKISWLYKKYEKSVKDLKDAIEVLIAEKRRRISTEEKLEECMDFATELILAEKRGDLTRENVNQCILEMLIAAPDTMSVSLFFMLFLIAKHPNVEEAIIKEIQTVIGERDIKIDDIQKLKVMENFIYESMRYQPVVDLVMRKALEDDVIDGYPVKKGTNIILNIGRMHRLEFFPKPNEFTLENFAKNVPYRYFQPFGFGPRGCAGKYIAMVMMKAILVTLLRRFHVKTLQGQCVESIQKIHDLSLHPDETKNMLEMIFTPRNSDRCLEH
Method in brief: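 Recombinant enzyme in a cell-free format, read 0.5 h after dosing by fluorescence from a fluorogenic substrate. Loss of signal was fitted against acetonitrile as baseline. Primary screen in duplicate at 10 uM, actives then tested in concentration series.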

[15] = BSK_SAg_Proliferation: Cell Proliferation Assessment in the BioMAP Diversity Plus: SAg Assay (AID 2283095); conditions: primary human HUVEC with PBMC
Method in brief: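 Human umbilical vein endothelial cells co-cultured with PBMC; sulforhodamine B total-protein staining (0.1% SRB after 10% TCA fixation, absorbance 560 nm) at 96 h in sub-confluent culture. Fitted bidirectionally against DMSO.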

Measured: AC50

Sequence of E-selectin (Homo sapiens) (P16581 whole entry, looked up): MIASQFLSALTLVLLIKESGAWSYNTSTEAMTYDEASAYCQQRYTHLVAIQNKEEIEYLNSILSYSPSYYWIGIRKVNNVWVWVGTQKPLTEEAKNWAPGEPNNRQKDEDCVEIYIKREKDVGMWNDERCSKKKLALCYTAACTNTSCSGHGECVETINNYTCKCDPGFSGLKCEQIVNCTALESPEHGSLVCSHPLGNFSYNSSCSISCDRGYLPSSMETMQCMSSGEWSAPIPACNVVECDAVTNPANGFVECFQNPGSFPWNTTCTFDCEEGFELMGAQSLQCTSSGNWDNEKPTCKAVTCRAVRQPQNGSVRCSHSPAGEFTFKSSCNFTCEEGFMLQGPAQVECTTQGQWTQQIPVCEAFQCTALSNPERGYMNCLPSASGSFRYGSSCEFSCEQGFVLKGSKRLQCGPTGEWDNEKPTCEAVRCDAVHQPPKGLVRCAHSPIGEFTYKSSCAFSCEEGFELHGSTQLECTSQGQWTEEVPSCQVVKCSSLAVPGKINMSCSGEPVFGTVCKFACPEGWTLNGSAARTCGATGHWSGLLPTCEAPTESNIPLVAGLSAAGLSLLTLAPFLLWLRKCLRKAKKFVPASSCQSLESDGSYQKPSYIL
Sequence of Tumor necrosis factor (Homo sapiens) (P01375 whole entry, looked up): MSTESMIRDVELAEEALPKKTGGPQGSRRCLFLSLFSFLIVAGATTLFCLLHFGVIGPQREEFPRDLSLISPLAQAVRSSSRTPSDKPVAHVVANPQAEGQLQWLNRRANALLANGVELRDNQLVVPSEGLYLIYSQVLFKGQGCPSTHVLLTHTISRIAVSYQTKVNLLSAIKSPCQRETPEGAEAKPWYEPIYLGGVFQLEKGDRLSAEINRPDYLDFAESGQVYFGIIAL

COc1nc(C)nc(NC(=O)NS(=O)(=O)c2ccccc2OCCCl)n1
active: [12] 1.07 µM
not listed: [13] | [14] | [15]
inactive: all other assays above

CCCCCCC(C)OC(=O)COc1nc(F)c(Cl)c(N)c1Cl (stereo not drawn)
active: [1] 20.3 µM | [2] 29.8 µM | [3] 35.9 µM | [4] 34.3 µM | [5] 30.8 µM | CD38, CD38 (gene 952) 30.7 µM | CD40, CD40 (gene 958) 29.5 µM | CD69, CD69 (gene 969) 31 µM | [6] 29.8 µM | [7] 33 µM | [8] 38.5 µM | [9] 12.3 µM | [10] 29.1 µM | [11] 34.9 µM
inactive: [13]

COC(=O)c1ccccc1S(=O)(=O)NC(=O)Nc1nc(OC(F)F)cc(OC(F)F)n1
active: [4] 12 µM | [13] 5.43 µM
not listed: [12] | [14] | [15]
inactive: all other assays above

CC(C)CCCCCCc1ccc(O)cc1
active: [1] 6.36 µM | [2] 9.04 µM | [3] 12.3 µM | [4] 7.19 µM | [5] 10 µM | CD38, CD38 (gene 952) 8.61 µM | CD40, CD40 (gene 958) 8.59 µM | CD69, CD69 (gene 969) 10.7 µM | [6] 6.52 µM | [7] 9.34 µM | [8] 9.25 µM | [9] 6.38 µM | [10] 6.55 µM | [11] 13.1 µM

CCCCC(CC)CN1C(=O)C2C3C=CC(C3)C2C1=O (stereo not drawn)
inactive: [1] | [3] | [6] | [7] | [8] | [10] | [14]
active: [2] 15.5 µM | [4] 0.237 µM | [5] 20 µM | CD38, CD38 (gene 952) 26.3 µM | CD69, CD69 (gene 969) 20 µM | [9] 15.3 µM | [11] 20 µM | [13] 5.57 µM

CCOC(=O)c1ccc(O)cc1
not listed: [12] | [13] | [14] | [15]
inactive: all other assays above

C[C@]12C[C@H](O)[C@H]3[C@@H](CCC4=CC(=O)CC[C@@]43C)[C@@H]1CC[C@@H]2C(=O)CO
not listed: [2] | [12] | [13]
inactive: all other assays above

CC(=O)S[C@@H]1CC2=CC(=O)CC[C@]2(C)[C@H]2CC[C@@]3(C)[C@@H](CC[C@@]34CCC(=O)O4)[C@H]12
active: [1] 15.6 µM | [2] 22 µM | [3] 20 µM | [4] 13.9 µM | [5] 29.7 µM | CD38, CD38 (gene 952) 19.3 µM | CD40, CD40 (gene 958) 20 µM | CD69, CD69 (gene 969) 13.9 µM | [6] 17.2 µM | [7] 14.9 µM | [8] 25.7 µM | [9] 13.3 µM | [10] 11.1 µM | [11] 22.7 µM | [14] 8.3 µM
inactive: [14]

CCSC(=O)N(CC(C)C)CC(C)C
not listed: [12] | [13] | [14] | [15]
inactive: all other assays above
